VLA-4 inh – inhibition in human VLA-4 binding assay, primary screen, VLA-4 allosteric modulator project, MLPCN library, flow cytometry, VLA-4 expressing cells; ligand binding flow cytometry; inhibition, % (about 7 µM as worked out from the volumes in the protocol); 330,000 tested, 0.2% active; AID 2557, 2010
Target sequence (P13612 whole entry, looked up): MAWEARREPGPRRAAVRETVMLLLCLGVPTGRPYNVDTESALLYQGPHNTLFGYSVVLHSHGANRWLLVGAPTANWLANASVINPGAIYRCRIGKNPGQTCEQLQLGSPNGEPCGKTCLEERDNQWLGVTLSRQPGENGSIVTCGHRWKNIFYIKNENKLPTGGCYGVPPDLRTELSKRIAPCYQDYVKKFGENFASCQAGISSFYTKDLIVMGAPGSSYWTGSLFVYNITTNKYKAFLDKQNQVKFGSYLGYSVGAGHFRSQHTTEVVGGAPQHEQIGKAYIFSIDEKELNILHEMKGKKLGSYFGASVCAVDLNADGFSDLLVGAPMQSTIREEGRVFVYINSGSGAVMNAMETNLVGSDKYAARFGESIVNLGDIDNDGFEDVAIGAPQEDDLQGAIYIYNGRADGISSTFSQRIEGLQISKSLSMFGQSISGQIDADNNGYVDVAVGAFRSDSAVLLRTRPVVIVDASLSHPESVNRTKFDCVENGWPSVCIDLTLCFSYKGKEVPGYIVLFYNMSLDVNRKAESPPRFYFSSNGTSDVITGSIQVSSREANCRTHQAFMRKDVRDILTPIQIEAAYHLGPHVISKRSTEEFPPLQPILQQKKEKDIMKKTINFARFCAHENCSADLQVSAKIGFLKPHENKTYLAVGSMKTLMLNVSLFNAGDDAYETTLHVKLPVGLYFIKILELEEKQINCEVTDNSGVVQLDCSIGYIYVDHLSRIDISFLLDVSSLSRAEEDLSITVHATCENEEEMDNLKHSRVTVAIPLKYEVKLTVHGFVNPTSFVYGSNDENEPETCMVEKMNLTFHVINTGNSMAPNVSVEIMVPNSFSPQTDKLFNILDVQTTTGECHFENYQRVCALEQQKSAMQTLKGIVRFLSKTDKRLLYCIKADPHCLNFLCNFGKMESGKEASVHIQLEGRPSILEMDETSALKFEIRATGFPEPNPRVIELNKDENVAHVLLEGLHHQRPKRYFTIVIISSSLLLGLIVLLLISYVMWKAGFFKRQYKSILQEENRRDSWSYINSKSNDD
HDAC3 inhib – HDAC3 deacetylase inhibitors, primary screen, biochemical, fluorescence, cell-free homogeneous; Histone deacetylase 3 (Homo sapiens), O15379; recombinant HDAC3, fluorogenic peptide/trypsin coupled; inhibition, % at 8.3 µM; 320,000 tested, 0.15% active; AID 2718, 2010; in the data active means inhibition above about 26%, passing the limit was not always enough; inconclusive means no clear call, values can overlap the other calls
LANA-H2A inh – blockers of LANA interaction with H2A/H2B – biochemical, FP readout, HTS, primary screen; Protein LANA1 (Human herpesvirus 8 type P (isolate GK18)), Q9QR71; cell-free LANA-H2A/H2B peptide, fluorescence polarization; inhibition, % (no concentration beside the values); 320,000 tested, 0.6% active; in the data active means inhibition mostly above about 10%, no sharp cut-off; inactive means mostly below about 6.7%
PKD1 inh – inhibitors of human PKD1 kinase, biochemical, fluorescence polarization | Serine/threonine-protein kinase D1 (Homo sapiens), Q15139 | PKD1 kinase fluorescence polarization assay | inhibition, % (no concentration beside the values) | 200,000 tested, 0.056% active
DSG3 Ab inh – inhibitors of pemphigus antibody binding to DSG3, primary screen, biochemical, bead-based, flow cytometry, scFv-GFP; 310,000 tested, 0.48% active; Desmoglein-3 (Homo sapiens), P32926; DSG3-coupled beads, scFv-anti-DSG3-GFP binding; hits give low values; binding (percent of control), % at 10 µM;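 active means binding more than 3 SD below its plate's average and above zero; inconclusive means below that plate limit but binding exactly zero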;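 further: hits lower antibody fragment binding to DSG3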
GRK2 aptamer HTS – compounds blocking aptamer binding on GRK2 – biochemical, human GRK2, bead flow cytometry, HTS, primary screen; 330,000 tested, 0.59% active; Beta-adrenergic receptor kinase 1 (Homo sapiens), P25098; FAM-aptamer displacement from GRK2; inhibition of aptamer binding, % at 10 µM; AID 488847, 2010;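 active means inhibition of aptamer binding above 40%, roughly 3 SD of noise, on plates passing a quality check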;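 further: median bead fluorescence of bound FAM aptamer so fluorescent compounds give negative values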
VLA-4 allo CP – retest of VLA-4 allosteric modulators, confirmation, cell-based, cherry-picked plates, U937, HUTS-21 LIBS antibody. 1,300 tested, 2% active. shares compounds with VLA-4 inh. inhibition, % at 6.7 µM. U937 cells, HUTS-21 LIBS mAb binding, flow cytometry; LDV ligand present at threefold Kd. AID 2813, 2010; in the data active means inhibition above about 40%;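 further: 0% = ligand without compound and 100% = no ligand background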
* hit, by the source's call; i = inactive; ? = inconclusive; / = no result shown; + = active, no number. Most compounds without a hit are left out; they make up all but 1.8% or so of the library. Unless noted, no stated cut-off is given here; in the data, active means inhibition above about 50%; inactive means the rest.

SMILES | VLA-4 inh | HDAC3 inhib | LANA-H2A inh | PKD1 inh | DSG3 Ab inh | GRK2 aptamer HTS | VLA-4 allo CP
Cc1ccc(CN2CCN(/N=C/c3cc(Br)cc(Br)c3O)CC2)c(C)c1 | 23.3 | -4.7 | -5.2 | 0.5 | 105.1 | 0.0 | /
COc1cccc(-c2sc3ccc(OC)cc3c2-c2ccc(OCCN3CCCC3)cc2)c1 | / | / | / | / | 108.3 | 0.0 | 11.8
COc1ccc(N(CC(=O)NCc2ccco2)C(=O)CCC(=O)Nc2nccs2)cc1 | -7.3 | -10.3 | -1.1 | / | 98.9 | 0.0 | /
O=C1COc2ccc3ccccc3c21 | 5.0 | -0.4 | -1.6 | / | 101.5 | 0.0 | /
COc1ccccc1-c1sc2ccccc2c1-c1ccccc1OC | 3.9 | -0.5 | 3.4 | / | 104.1 | 3.0 | /
CCN(CC)S(=O)(=O)c1ccc(/C=C/C(=O)OCC(=O)Nc2cccnc2Cl)cc1 | -8.2 | -0.6 | 2.1 | / | 103.3 | 0.0 | /
CNC(=S)N/N=C/c1c(C)nn(-c2cccc(Cl)c2)c1Cl | 40.2 | -2.5 | 2.1 | 4.5 | 27.3* | 3.0 | 7.0
Cc1cc(C)nc(-n2ncc3c2CC(C)CC3=O)n1 (stereo unspecified) | -7.9 | -2.2 | 0.8 | / | 102.7 | 0.0 | 11.0
Cc1cc(C)nc(NS(=O)(=O)c2ccc(N)cc2)n1 | 15.7 | -0.3 | -1.2 | -9.4 | 109.6 | 1.0 | 0.0
OCCC1CN(Cc2cnc(-c3ccccc3)s2)CCN1C1CCCC1 (stereo unspecified) | 43.5 | -2.9 | -2.5 | 1.4 | 103.0 | 3.0 | 3.7
CCc1nnc(NC(=O)C2CCC(CNc3c(N4CCC(C)CC4)c(=O)c3=O)CC2)s1 (stereo unspecified) | 3.1 | -0.3 | -1.4 | / | 97.1 | 0.0 | /
CCN(C[C@H]1N[C@@](Cc2ccccc2)(C(=O)OC)[C@H]2C(=O)N(Cc3ccccc3)C(=O)[C@@H]12)C(=O)COc1ccccc1 | 55.6* | 1.2 | + | / | 101.9 | 0.0 | 2.9
CCN(CC)c1ccc(CNc2ccc3c(c2)ncn3C(C)(C)C)cc1 | 53.7* | 2.1 | 1.1 | / | ? | 0.0 | 8.4
Cc1cc(C)nc(SCc2nnc(SCC(=O)Nc3nc(-c4ccccc4)cs3)n2C)n1 | 8.5 | 1.0 | 3.0 | -3.4 | 99.7 | 0.0 | /
C[C@@H]1CN([C@@H](C)CO)C(=O)c2cccc(NC(=O)C3CCCCC3)c2O[C@@H]1CN(C)C(=O)NC1CCCCC1 | -1.4 | 7.3 | -6.3 | / | 91.4 | 0.0 | /
COc1cccc(-c2sc3ccccc3c2-c2ccc(OCCN3CCCC3)cc2)c1 | 63.8* | 7.1 | 8.4 | / | 115.8 | 0.0 | 38.1
O=C(c1ccco1)N1CCN(C(=O)c2cc(-c3ccccn3)nc3ccc(Cl)cc23)CC1 | -8.5 | -1.8 | 7.3 | -6.5 | 98.3 | 2.0 | -9.5
O=C(Cn1cnc2c(OCc3ccccc3)ncnc21)NCC1CCCO1 (stereo unspecified) | -5.5 | 4.2 | 2.9 | / | 102.1 | 4.0 | /
COc1ccc2c(-c3ccc(OCCN4CCCCC4)cc3)c(-c3ccccc3OC)sc2c1 | / | / | / | / | 108.6 | 0.0 | 0.0
Cc1cc(C(F)(F)F)nc(SCCN2CCCCC2)c1C#N | 4.5 | 1.2 | 2.3 | / | 113.3 | 0.0 | /
CN(CCCC(=O)Nc1ccc(OC(F)F)cc1)S(=O)(=O)c1ccc(F)cc1 | 1.6 | 3.3 | -3.4 | / | / | 0.0 | /
CCCN=C1N(CC)C[C@@H]2[C@@H]3C(=O)N(Cc4ccccc4)C(=O)[C@@H]3[C@](Cc3ccccc3)(C(=O)OC)N12 | / | / | / | / | 105.2 | 6.0 | /
Cc1ccc(S(=O)(=O)N2[C@@H](c3ccc(Br)cc3)C(C(=O)O)=C[C@H]2C(C)(C)C)cc1 | 51.5* | -2.0 | i | / | 100.9 | 3.0 | -1.4
COCCCn1c(C(=O)N2CC(C)OC(C)C2)cc2c(=O)n3ccccc3nc21 (stereo unspecified) | 18.7 | -158.4 | -2.4 | / | 109.8 | 0.0 | /
COc1ccc2sc(-c3ccccc3OC)c(-c3ccc(OCCN(C)C)cc3)c2c1 | / | / | / | / | 108.1 | 0.0 | -3.9
SMILES | VLA-4 inh | HDAC3 inhib | LANA-H2A inh | PKD1 inh | DSG3 Ab inh | GRK2 aptamer HTS | VLA-4 allo CP
CC(C)c1cc(C(=O)N2CCCC(N3CCN(c4ccc(F)cc4)CC3)C2)n(C)n1 (stereo unspecified) | / | / | / | / | 101.7 | / | /
Nc1nc2nccc(-c3ccc(Cl)cc3)n2n1 | 25.5 | -2.6 | 2.2 | 1.7 | 115.1 | 1.0 | /
COC(=O)c1sccc1NC(=O)Nc1ccccc1C | -33.8 | 1.3 | -8.1 | / | / | 7.0 | 0.7
COc1ccc(OC)c(S(=O)(=O)NCC(c2ccco2)S(=O)(=O)c2ccccc2)c1 (stereo unspecified) | 76.2* | 0.8 | 0.9 | / | 111.8 | 2.0 | 0.0
O=C(COC(=O)c1c(Cl)cccc1Cl)NC1CCCCCCC1 | 6.5 | -2.1 | 0.9 | / | 102.1 | 3.0 | 1.3
CSc1ccccc1C(=O)C1CCCN(S(=O)(=O)N(C)C)C1 (stereo unspecified) | 51.5* | 1.6 | -4.5 | -2.5 | 94.5 | 4.0 | -10.4
CCOC(=O)C1CCCCN1S(=O)(=O)c1cc2c(cc1C)NC(=O)CO2 (stereo unspecified) | -3.7 | / | / | / | 101.5 | 0.0 | /
CNc1nc(C)nc(-n2nc(C)cc2C)n1 | -7.4 | 0.2 | 3.0 | -1.5 | 103.5 | 0.0 | -0.8
CCN(C(=O)Cn1c(=O)oc2ccccc21)c1cccc(C(F)(F)F)c1 | -9.6 | -1.2 | -1.7 | 9.2 | 112.5 | 0.0 | 9.1
COc1ccc(N2CC(C(=O)Nc3nc4ccc(F)cc4s3)CC2=O)c(OC)c1 (stereo unspecified) | 6.7 | 7.0 | 2.1 | / | 113.2 | 0.0 | /
CCCNc1c(NC(=O)C2CCC(C)CC2)c(=O)oc2ccccc12 (stereo unspecified) | 14.0 | -0.4 | 1.1 | / | 103.8 | 0.0 | /
CSC(=O)NC(=O)NC(=O)c1ccc([N+](=O)[O-])cc1 | 9.9 | / | -0.5 | / | 95.4 | 1.0 | /
O=C(OC(c1ccccc1)c1nccc2ccccc12)c1cc([N+](=O)[O-])cc([N+](=O)[O-])c1 (stereo unspecified) | 5.0 | -2.7 | -3.4 | -3.9 | 96.5 | 7.0 | /
Cc1cccc(NC(=O)C2CCN(C(=O)c3ccc(F)cc3)CC2)n1 | 1.5 | 2.1 | -1.2 | / | 102.1 | 0.0 | 0.7
COc1ccc(C2N(c3ccccn3)C(=O)C3CCCN32)c(OC)c1 (stereo unspecified) | -4.9 | 0.2 | 1.8 | 2.6 | / | 7.0 | /
Cc1cc(/C=C(/C#N)C(=O)Nc2ccccc2)c(C)n1-c1cccnc1 | 94.5* | 6.5 | -1.6 | 1.8 | 101.2 | 1.0 | -2.2
O=C(CCn1ccc2cc(S(=O)(=O)N3CCCC3)ccc21)NCCc1ccccc1 | 10.5 | -2.5 | 0.3 | / | ? | 3.0 | /
COc1cc(Cl)ccc1OCc1cc(C(=O)NCc2cc(C(C)C)no2)no1 | 7.7 | 8.0 | -1.4 | / | 98.8 | 0.0 | /
Cc1ccc(SCC(=O)OCC(=O)NC2CCCCCCC2)cc1 | 54.6* | / | -1.1 | / | 111.2 | 0.0 | -0.1
CCOc1ccc(NC(=O)N(Cc2ccc(C)cc2)Cc2ccccn2)cc1 | -2.2 | 5.0 | -1.9 | / | 95.6 | 0.0 | /
CCOC(=O)c1ccccc1NC(=O)COC(=O)CCNS(=O)(=O)c1ccccc1 | 1.3 | 6.6 | 3.9 | / | 111.0 | 0.0 | /
O=C(NCCCc1ccccc1)c1cccc(NC(=O)C2CCCC2)c1 | / | / | / | / | 104.6 | / | /
